Hits are enriched below; roughly 3.4% of the tested compounds scored in any of these assays.
SMARCA2 activ: increases SMARCA2 function in MMTV reporter cells. MG213 cells, MMTV-luciferase reporter, dexamethasone, overnight. activation, % at 9.1 µM. hit rate 1% among 370,000. AID 652017; in the data active = activation above about 7.8%;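 note: 0% = vehicle wells and 100% = reference activator wells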
HSP90 refold inh: blocks HSP90-mediated luciferase refolding in reticulocyte lysate; Rabbit reticulocyte lysate, luciferase refolding luminescence, 3 h; inhibition, % at 5.6 µM; hit rate 0.91% among 290,000;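 active = inhibition above the screen-wide mean plus 3 SD, computed separately per campaign, cut at about 16% in these data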;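 note: 0% = DMSO wells and 100% = 60 µM geldanamycin wells; inhibitors lower the luminescence because luciferase stays unfolded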
HSF1 inh: HSF1 inhibition. hit rate 0.77% among 300,000. NIH3T3-HGL HSE-luciferase, MG132-induced, luminescence 8 h; hits give low values. activity change, negative = inhibition, % at 7.5 µM (by protocol);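 active = more than half of replicate wells show activity change below -50%, luminescence cut by over half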;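 note: luciferase reports HSF-1 transcriptional activity via heat shock element; 0% = median of DMSO wells and -100% = zero luminescence signal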
AI-2 QS modul: modulators of Vibrio harveyi AI-2 quorum sensing system; AID 2094; hit rate 0.4% among 300,000; activity change, % at 7.5 µM; Vibrio harveyi JMH597 AI-2 luminescence/OD600 ratio, 9 h; hits give low values; strain lacks LuxN and CqsS sensors; 0 = neutral-control median; in the data active = activity change below about -75%, passing the limit was not always enough;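 note: luminescence divided by OD600 gain over 9 h not by final OD600 alone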
PG9 Ab binder: small molecules binding HIV-1 gp120 antibody PG9 | hit rate 0.43% among 360,000 | TR-FRET gp120-PG9 antibody binding | inhibition, % at 6.7 µM | AID 624416; in the data active = inhibition above about 8.5%
GAA850 FXN act: frataxin GAA850 promoter activation; HEK293 lucGAA850 FXN promoter luciferase reporter, 24 h; percent of 10 µM SAHA response; activation, % at 6 µM; hit rate 0.56% among 360,000;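 active = activation above the average of all compounds screened plus 3 SD, cutoff fixed separately per campaign, cut at about 7.5% in these data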;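 note: 0% = DMSO wells and 100% = 10 µM SAHA wells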
PG9 binder conf: confirmation of small molecules binding HIV-1 gp120 antibody PG9; shares compounds with PG9 Ab binder; TR-FRET PG9 antibody binding, biochemical; inhibition, % at 6.7 µM; hit rate 90% among 1,500; AID 651571; in the data active = inhibition above about 9%
PGV04 counter: counter-screen for PG9 binders: binding control antibody PGV04. TR-FRET PGV04 antibody-gp120 binding, biochemical. shares compounds with PG9 Ab binder. inhibition, % at 6.7 µM. AID 651604. hit rate 95% among 1,500; in the data active = inhibition above about 9.5%
PG9 binder DR: small molecules binding HIV-1 gp120 antibody PG9. TR-FRET PG9 antibody-gp120 binding inhibition. IC50, µM. shares compounds with PG9 Ab binder. 95 tested, under 10 active; in the data active = IC50 below about 10 µM
PGV04 DR counter: counter-screen for PG9 binders: binding to control antibody PGV04. TR-FRET binding to control antibody PGV04. IC50, µM. hit rate 20% among 95. shares compounds with PG9 Ab binder
PG126 binding DR: binds control antibody PG126 in PG9 counter-screen | shares compounds with PG9 Ab binder | TR-FRET binding to antibody PG126, counterscreen | IC50, µM | hit rate 20% among 95 | AID 651939
Starred values were filed as active, the others as inactive; i = inactive; . = no result shown. Cut-off read from the data, not from the text of the source, unless noted: active = IC50 below about 9 µM; inactive = the rest.

SMILES | SMARCA2 activ | HSP90 refold inh | HSF1 inh | AI-2 QS modul | PG9 Ab binder | GAA850 FXN act | PG9 binder conf | PGV04 counter | others
Cn1cccc1C(=O)NC(=O)COC(=O)c1ccc(S(C)(=O)=O)c([N+](=O)[O-])c1 | . | . | . | . | . | 7 | . | .
CC(=O)c1cccc(NC(=O)CNC(=O)c2sc3ccccc3c2Cl)c1 | 1 | . | -1 | 13 | 15* | 2 | 17* | 41*
CNC(=O)CC1C(=O)N(C)C(=S)N1NC(=O)c1ccccc1 (stereo not drawn) | -4 | 3 | -2 | 30 | 1 | 2 | . | .
CCCCOc1ccc(C(=O)Nn2c(-c3cccs3)nc3ccccc3c2=O)cc1 | -4 | 1 | -5 | 9 | 30* | -2 | 37* | 59*
O=C(c1cc2cc(Br)ccc2[nH]1)N1CCc2ccccc21 | -1 | 2 | 2 | 7 | 15* | 4 | 22* | 46*
COC(=O)[C@@]12C[C@@H](CC(=O)NCC3CCCCC3)C(=O)N(Cc3cccc4ccccc34)C1=CCC(C)(C)C2 | -2 | . | . | . | 1 | . | . | .
COc1ccc(C2NC(=O)c3sc4nc(C)c(C(C)=O)c(-c5ccc(Cl)cc5)c4c3N2)cc1 (stereo not drawn) | 4 | 1 | . | 10 | 9.3* | 0 | 22* | 40*
Cc1ccc(Nc2nc(N)nc(CN3CCN(Cc4ccc5c(c4)OCO5)CC3)n2)cc1Cl | -5 | 3 | 2 | 10 | 1 | -2 | . | .
CCCCn1cnc2c(SCc3ccc(Cl)cc3)nc(N)nc21 | -1 | . | . | . | -3 | 5 | . | .
Nc1cc(Cl)ccc1C(=O)OCC(=O)NC1CCCCC1 | 3 | 0 | 2 | 0 | 30* | 3 | 29* | 41*
NS(=O)(=O)c1ccc(CNC(=O)/C=C/c2ccco2)cc1 | 3 | 3 | 1 | 14 | -1 | 2 | . | .
Cc1ccc(CN2CCSc3ccc(C(=O)NCCCN4CCN(C)CC4)cc32)cc1 | 0 | 7 | 3 | -12 | 25* | 0 | 29* | 34*
CC(C)CCOc1ncnc2c1sc1nc3c(cc12)CSC(C)(C)C3 | -2 | -1 | . | . | 26* | 2 | 5 | 29*
Cc1ccc(NC(=O)c2ccccc2)cc1 | 4 | -6 | 23 | 15 | 0 | 4 | . | .
COc1ccc(NC(=O)C2CCN(c3nc(-c4ccc(OC)cc4)no3)CC2)cc1 | 0 | 0 | -9 | 32 | 1 | -7 | . | .
Brc1ccc2ncc(Br)cc2c1 | 3 | -4 | -5 | 7 | 12* | 1 | 16* | 23*
CC(=O)NCc1ccc(OCCCN2CCC(C(O)(c3ccccc3)c3ccccc3)CC2)cc1 | -4 | . | . | . | 2 | . | . | .
CCn1c2c(c3cc(Br)ccc31)CCC/C2=N\O | -2 | -1 | -2 | 19 | 16* | -3 | 20* | 32*
Cc1cc2c(cc1C)/C(=N/NC(=O)c1ccccn1)CCC2 | 5 | 14 | 4 | 12 | -1 | 1 | . | .
CCOC(=O)COc1cccc2c(=O)n(CC(=O)N3CCc4ccccc43)ccc12 | 0 | -4 | 3 | 31 | 14* | 0 | 21* | 25*
CC(=O)c1sc2nc(SCC(=O)NCCc3ccccc3)[nH]c(=O)c2c1C | -1 | -3 | -3 | 14 | 36* | 5 | 37* | 42*
O=C(Nc1nc2c(Br)cc(Br)cc2c(=O)s1)C1CCC1 | 1 | 0 | -7 | 17 | 10* | 0 | 18* | 20*
COC(=O)c1cc2c(c3c4cc(OC)ccc4n(S(=O)(=O)c4ccc(F)cc4)c13)C(=O)N(Cc1ccccc1)C2 | -4 | . | . | . | 0 | . | . | .
O=C(NC1CCC1)c1ccc(C#Cc2cccc(F)c2)nc1 | 4 | . | . | . | . | . | . | .
